Laboratory results from the supplement of paper PMC8975748.

How the values were obtained:
[1] = test system: Saccharomyces cerevisiae BY4741 SeMeCo community; test: z-score of prototroph abundance vs DMSO median; higher = larger share of this subpopulation than in DMSO controls; details: 10 µM; 24 h; SM minimal medium; subpopulation (auxotrophy): Prototroph
Method in brief: (§1)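 Automated confocal microscopy of paraformaldehyde-fixed cells was used to follow a Saccharomyces cerevisiae BY4741 community carrying four plasmids, each restoring one auxotrophy and encoding a distinct fluorescent protein. The community was pre-grown overnight to OD600 1.0, diluted to 0.3, and added at 70 µl to 384-well plates acoustically predosed with library drugs (10 µM final) for 24 h of growth in minimal SM medium. Single-auxotroph fluorescent strains set thresholds and autofluorescence correction, and each subpopulation's abundance was scored as a z-score against the vehicle-well median.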

[2] = test system: Saccharomyces cerevisiae BY4741 SeMeCo community; test: z-score of subpopulation abundance vs DMSO median, subpopulation auxotrophic for M; higher = larger share of this subpopulation than in DMSO controls; details: 10 µM; 24 h; SM minimal medium; subpopulation (auxotrophy): M
Method in brief: as §1

[3] = test system: Saccharomyces cerevisiae BY4741 SeMeCo community; test: z-score of subpopulation abundance vs DMSO median, subpopulation auxotrophic for L; higher = larger share of this subpopulation than in DMSO controls; details: 10 µM; 24 h; SM minimal medium; subpopulation (auxotrophy): L
Method in brief: as §1

[4] = test system: Saccharomyces cerevisiae BY4741 SeMeCo community; test: z-score of subpopulation abundance vs DMSO median, subpopulation auxotrophic for U; higher = larger share of this subpopulation than in DMSO controls; details: 10 µM; 24 h; SM minimal medium; subpopulation (auxotrophy): U
Method in brief: as §1

[5] = test system: Saccharomyces cerevisiae BY4741 SeMeCo community; test: z-score of subpopulation abundance vs DMSO median, subpopulation auxotrophic for H; higher = larger share of this subpopulation than in DMSO controls; details: 10 µM; 24 h; SM minimal medium; subpopulation (auxotrophy): H
Method in brief: as §1

[6] = test system: Saccharomyces cerevisiae BY4741 SeMeCo community; test: z-score of subpopulation abundance vs DMSO median, subpopulation auxotrophic for LU; higher = larger share of this subpopulation than in DMSO controls; details: 10 µM; 24 h; SM minimal medium; subpopulation (auxotrophy): LU
Method in brief: as §1

[7] = test system: Saccharomyces cerevisiae BY4741 SeMeCo community; test: z-score of subpopulation abundance vs DMSO median, subpopulation auxotrophic for LM; higher = larger share of this subpopulation than in DMSO controls; details: 10 µM; 24 h; SM minimal medium; subpopulation (auxotrophy): LM
Method in brief: as §1

[8] = test system: Saccharomyces cerevisiae BY4741 SeMeCo community; test: z-score of subpopulation abundance vs DMSO median, subpopulation auxotrophic for HM; higher = larger share of this subpopulation than in DMSO controls; details: 10 µM; 24 h; SM minimal medium; subpopulation (auxotrophy): HM
Method in brief: as §1

[9] = test system: Saccharomyces cerevisiae BY4741 SeMeCo community; test: z-score of subpopulation abundance vs DMSO median, subpopulation auxotrophic for HU; higher = larger share of this subpopulation than in DMSO controls; details: 10 µM; 24 h; SM minimal medium; subpopulation (auxotrophy): HU
Method in brief: as §1

[10] = test system: Saccharomyces cerevisiae BY4741 SeMeCo community; test: z-score of subpopulation abundance vs DMSO median, subpopulation auxotrophic for UM; higher = larger share of this subpopulation than in DMSO controls; details: 10 µM; 24 h; SM minimal medium; subpopulation (auxotrophy): UM
Method in brief: as §1

[11] = test system: Saccharomyces cerevisiae BY4741 SeMeCo community; test: z-score of subpopulation abundance vs DMSO median, subpopulation auxotrophic for HL; higher = larger share of this subpopulation than in DMSO controls; details: 10 µM; 24 h; SM minimal medium; subpopulation (auxotrophy): HL
Method in brief: as §1

[12] = test system: Saccharomyces cerevisiae BY4741 SeMeCo community; test: z-score of subpopulation abundance vs DMSO median, subpopulation auxotrophic for HLU; higher = larger share of this subpopulation than in DMSO controls; details: 10 µM; 24 h; SM minimal medium; subpopulation (auxotrophy): HLU
Method in brief: as §1

[13] = test system: Saccharomyces cerevisiae BY4741 SeMeCo community; test: z-score of subpopulation abundance vs DMSO median, subpopulation auxotrophic for HLM; higher = larger share of this subpopulation than in DMSO controls; details: 10 µM; 24 h; SM minimal medium; subpopulation (auxotrophy): HLM
Method in brief: as §1

[14] = test system: Saccharomyces cerevisiae BY4741 SeMeCo community; test: z-score of subpopulation abundance vs DMSO median, subpopulation auxotrophic for HUM; higher = larger share of this subpopulation than in DMSO controls; details: 10 µM; 24 h; SM minimal medium; subpopulation (auxotrophy): HUM
Method in brief: as §1

[15] = test system: Saccharomyces cerevisiae BY4741 SeMeCo community; test: z-score of subpopulation abundance vs DMSO median, subpopulation auxotrophic for LUM; higher = larger share of this subpopulation than in DMSO controls; details: 10 µM; 24 h; SM minimal medium; subpopulation (auxotrophy): LUM
Method in brief: as §1

[16] = test system: Saccharomyces cerevisiae BY4741 SeMeCo community; test: z-score of subpopulation abundance vs DMSO median, subpopulation auxotrophic for HLUM; higher = larger share of this subpopulation than in DMSO controls; details: 10 µM; 24 h; SM minimal medium; subpopulation (auxotrophy): HLUM
Method in brief: as §1

| Structure (SMILES) | z-score of prototroph abundance [1] | z-score of subpopulation abundance [2] | z-score of subpopulation abundance [3] | z-score of subpopulation abundance [4] | z-score of subpopulation abundance [5] | z-score of subpopulation abundance [6] | z-score of subpopulation abundance [7] | z-score of subpopulation abundance [8] | z-score of subpopulation abundance [9] | z-score of subpopulation abundance [10] | z-score of subpopulation abundance [11] | z-score of subpopulation abundance [12] | z-score of subpopulation abundance [13] | z-score of subpopulation abundance [14] | z-score of subpopulation abundance [15] | z-score of subpopulation abundance [16] |
| --- | --- | --- | --- | --- | --- | --- | --- | --- | --- | --- | --- | --- | --- | --- | --- | --- |
| C[C@H]1c2cccc(O)c2C(O)=C2C(=O)[C@]3(O)C(O)=C(C(N)=O)C(=O)[C@@H](N(C)C)[C@@H]3[C@@H](O)[C@@H]21 [Doxycycline monohydrate] | 0.75 | -0.88 | 0.54 | -0.54 | 0.17 | -0.41 | 0 | -1.15 | -1.42 | -1.13 | -0.19 | -0.54 | 0.18 | -0.92 | 0.2 | 0.42 |
| OC1(c2ccc(Cl)c(C(F)(F)F)c2)CCN(CCCC(c2ccc(F)cc2)c2ccc(F)cc2)CC1 [Penfluridol] | -1.64 | 1.3 | 0.81 |  | 0.09 | 0.13 | 2.64 | 0.4 | 0.66 |  |  | 0.93 | 0.92 | 0.44 | 2.56 | 0.27 |
| CN(C)c1cc(NC(=O)CNC(C)(C)C)c(O)c2c1CC1CC3C(N(C)C)C(=O)C(C(N)=O)=C(O)C3(O)C(=O)C1=C2O (configuration not stated) [Tigecycline] | 0.44 | -1.16 | -1.67 | 0.22 | 0.59 | -0.07 | -0.64 | -0.15 | 1.34 | -0.23 | -0.79 | -0.27 | 0.02 | -0.19 | -0.85 | -0.04 |
| CC(C)c1nc(N(C)S(C)(=O)=O)nc(-c2ccc(F)cc2)c1/C=C/[C@@H](O)C[C@@H](O)CC(=O)O [Rosuvastatin Calcium] | -1.23 | -1.93 | 0.29 | 0.59 | 0.06 | 1.26 | -1.44 | 3.45 | 2.1 | 2.31 | 0.38 | 1.41 | 3.96 | 2.14 | 1.01 | 0.9 |
| CN1CCN2c3ncccc3Cc3ccccc3C2C1 (configuration not stated) [Mirtazapine] | 0.24 | 0.18 | -0.64 | 0.29 | -0.51 | -0.59 | -0.11 | -0.07 | 0.29 | 0.24 |  | -0.45 | -0.85 | 1.07 | -0.74 | -0.87 |
| COc1ccc2cc(C(=O)O)ccc2c1 [6-Methoxy-2-naphthoic acid] | 2.36 | -2.65 | 0.27 | -1.91 | 2.01 | -1.63 | -1.51 | 0.22 | -0.63 | -3.74 | 0.89 | 0.62 | 3.71 | -1.83 |  | 1.63 |
| CC(=O)NC[C@H]1CN(c2ccc(N3CCOCC3)c(F)c2)C(=O)O1 [Linezolid] | -0.12 | -0.22 | -0.63 | 1.39 | -0.56 | 0.78 | 0.19 | -0.27 | -0.11 | 0.29 | -0.58 | 0.07 | -0.75 | 0.01 | -0.15 | -0.36 |
